Compound activity (PubChem)
tim23-1 inh: tim23-1 yeast growth inhibition; inhibition, % at 20 µM; S. cerevisiae tim23-1 growth, BacTiter-Glo luminescence, 24 h; 330,000 compounds, 1.3% hits;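 active = growth inhibition of the mutant yeast at or above 50%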;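 also: temperature-sensitive mutant grown at 25 °C; plate controls were DMSO-treated mutant yeast for no effect and medium wells lacking yeast for full effect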
NLRP3 yeast inh: inhibitors of NALP3 inflammasome in yeast; Yeast reconstituted NLRP3/ASC/caspase-1, beta-gal luminescence, 24 h; inhibition, % at 10 µM; 330,000 compounds, 0.39% hits;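 active = inhibition of 50% or more; inactive = inhibition below 50%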;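 also: plate controls were induced DMSO wells for no effect and uninduced yeast grown without galactose for full effect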
tim10-1 inh: inhibits growth of tim10-1 mutant yeast | S. cerevisiae tim10-1 ts strain growth, BacTiter-Glo, 24 h | inhibition, % at 20 µM | 330,000 compounds, 2.2% hits | AID 463190;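 active = inhibition of at least 40%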;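 also: mutant grown at 25 °C; 0% = DMSO wells with yeast and 100% = wells holding no yeast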
TIM10 inh: inhibits growth of TIM10 yeast strain; S. cerevisiae TIM10 strain growth, BacTiter-Glo luminescence, 24 h; inhibition, % at 10 µM; 330,000 compounds, 1.4% hits; AID 463195;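 active = inhibition of 40% or more at the single tested concentration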;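 also: wild-type TIM10 isogenic control strain grown at permissive 25 °C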
NALP1 yeast inh: NALP1 inhibition. S. cerevisiae NALP1/ASC/caspase-1 growth, X-gal OD620, 72 h. inhibition, % at 10 µM. AID 2071. 280,000 compounds, 0.61% hits; in the data active = inhibition mostly above about 24%, no sharp cut-off; inactive = mostly below about 32%
TIM10 conf: confirmation of TIM10 yeast growth inhibitors | 4,600 compounds, 63% hits | inhibition, % at 10 µM | AID 463215 | shares compounds with TIM10 inh | S. cerevisiae tim10 strain growth, BacTiter-Glo luminescence, 24 h;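 active = inhibition of yeast growth at or above a set limit in either of two replicates at 10 µM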;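 also: this counterscreen used the strain with wild-type TIM10; 0% = yeast with DMSO and 100% = medium wells lacking yeast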
* = called active by the depositor. In the library only some 4.1% were active in any assay of this set; here they are far more common.

What do the screens show for `COCCn1c(C)cc(C(=O)COC(=O)c2c(C)nn(Cc3ccccc3)c2C)c1C`?
tim23-1 inh: 36; NLRP3 yeast inh: -3; tim10-1 inh: 31; TIM10 inh: 41*; NALP1 yeast inh: -17; TIM10 conf: 3

How did Cc1ccc(C2C3=C(CC(C)(C)CC3=O)N=C3c4ccccc4C(=O)C32)cc1 (stereo unspecified) do in these assays?
tim23-1 inh: 28; NLRP3 yeast inh: 9; tim10-1 inh: 20; TIM10 inh: 17; NALP1 yeast inh: -21

What do the screens show for `Cc1cc(C(=O)COC(=O)c2nccnc2N)c(C)n1C`?
tim23-1 inh: -6; NLRP3 yeast inh: 6; tim10-1 inh: 4; TIM10 inh: 3; NALP1 yeast inh: -16

What do the screens show for `Cc1ccc(C)c(S(=O)(=O)Nc2ccc(C(=O)N3CCC3)cc2)c1`?
tim23-1 inh: 11; NLRP3 yeast inh: 7; tim10-1 inh: 8; TIM10 inh: 4

What do the screens show for `CCN(CC)c1ccc2cc(/C(N)=N/NC(=O)c3cccs3)c(=O)oc2c1`?
tim23-1 inh: 37; NLRP3 yeast inh: 32; tim10-1 inh: -27; TIM10 inh: 47*; TIM10 conf: 37*

Results for CC(C)c1ccc(S(=O)(=O)N2CCN(C(=S)NCc3ccco3)CC2)cc1 ?
tim23-1 inh: 40; NLRP3 yeast inh: 13; tim10-1 inh: 40; TIM10 inh: 49*; NALP1 yeast inh: 1; TIM10 conf: -32

Results for CC(=O)c1cccc(NC(=O)CCn2c(=O)oc3ccccc32)c1 ?
tim23-1 inh: 5; NLRP3 yeast inh: 6; tim10-1 inh: 3; TIM10 inh: -21; NALP1 yeast inh: 20

How did O=C(N=Nc1c(O)[nH]c2ccccc12)c1cccs1 do in these assays?
tim23-1 inh: 11; NLRP3 yeast inh: 30; tim10-1 inh: 24; TIM10 inh: 62*; NALP1 yeast inh: 9; TIM10 conf: 47*

How did CN=C1S/C(=C\c2ccc(Cl)cc2)C(=O)N1C do in these assays?
tim23-1 inh: 3; NLRP3 yeast inh: 33; tim10-1 inh: -1; TIM10 inh: 2; NALP1 yeast inh: 24

Results for Cc1cc(C)c(NS(=O)(=O)c2ccc(Cl)c(C(=O)O)c2)c(C)c1 ?
tim23-1 inh: -9; NLRP3 yeast inh: 20; tim10-1 inh: 4; TIM10 inh: 10; NALP1 yeast inh: 2

Results for CC(C)(C)[C@H]1C=C(C(=O)N2CCN(Cc3ccc4c(c3)OCO4)CC2)O[C@@H](OCc2ccc(CO)cc2)C1 ?
tim23-1 inh: -13; NLRP3 yeast inh: 9; tim10-1 inh: 29; TIM10 inh: -1; NALP1 yeast inh: 4

Results for CCCCCCCCN1[C@@H](CC(=O)O)c2cc(C(F)(F)F)ccc2S1(=O)=O ?
tim23-1 inh: 18; NLRP3 yeast inh: 8; tim10-1 inh: 29; TIM10 inh: 20

How did O=[N+]([O-])c1cccc(-c2cc(-c3cc(Br)ccc3O)[nH]n2)c1 do in these assays?
tim23-1 inh: 36; NLRP3 yeast inh: 11; tim10-1 inh: 31; TIM10 inh: 47*; NALP1 yeast inh: 6; TIM10 conf: 43*

How did O=C(/C=C/c1ccccn1)c1ccc(Br)cc1O do in these assays?
NALP1 yeast inh: 53

How did Cc1cc(C(=O)COC(=O)CC2Sc3ccccc3NC2=O)c(C)n1-c1ccccc1 (stereo unspecified) do in these assays?
tim23-1 inh: 26; NLRP3 yeast inh: 4; tim10-1 inh: 36; TIM10 inh: 57*; NALP1 yeast inh: 39; TIM10 conf: 32*

Results for CCOC(=O)c1cnc2c(OC)cccc2c1N1CCN(c2ccccc2OC)CC1 ?
tim23-1 inh: 34; NLRP3 yeast inh: 31; tim10-1 inh: 37; TIM10 inh: 42*; NALP1 yeast inh: 15; TIM10 conf: -23

What do the screens show for `COc1ccccc1CC(=O)O/N=C(\N)c1ccccn1`?
tim23-1 inh: -2; NLRP3 yeast inh: 9; tim10-1 inh: -5; TIM10 inh: 2; NALP1 yeast inh: 3

What do the screens show for `Cc1c(Cl)cccc1NC(=S)NCCCN(C)C`?
tim23-1 inh: 3; NLRP3 yeast inh: 8; tim10-1 inh: 8; TIM10 inh: 46*; NALP1 yeast inh: 28; TIM10 conf: -2
